Measurements taken from the supplement of paper PMC3334620.
The full ranking holds about 33,000 sequences; the median of “E-score (-0.5 to 0.5)” is about -0.035, and the highest 2% start at about 0.35. For the sample, the highest values were picked, then their nearest neighbours and some sequences at random.

Target: T1, Pdr3 (UniProt P33200)
T1 sequence: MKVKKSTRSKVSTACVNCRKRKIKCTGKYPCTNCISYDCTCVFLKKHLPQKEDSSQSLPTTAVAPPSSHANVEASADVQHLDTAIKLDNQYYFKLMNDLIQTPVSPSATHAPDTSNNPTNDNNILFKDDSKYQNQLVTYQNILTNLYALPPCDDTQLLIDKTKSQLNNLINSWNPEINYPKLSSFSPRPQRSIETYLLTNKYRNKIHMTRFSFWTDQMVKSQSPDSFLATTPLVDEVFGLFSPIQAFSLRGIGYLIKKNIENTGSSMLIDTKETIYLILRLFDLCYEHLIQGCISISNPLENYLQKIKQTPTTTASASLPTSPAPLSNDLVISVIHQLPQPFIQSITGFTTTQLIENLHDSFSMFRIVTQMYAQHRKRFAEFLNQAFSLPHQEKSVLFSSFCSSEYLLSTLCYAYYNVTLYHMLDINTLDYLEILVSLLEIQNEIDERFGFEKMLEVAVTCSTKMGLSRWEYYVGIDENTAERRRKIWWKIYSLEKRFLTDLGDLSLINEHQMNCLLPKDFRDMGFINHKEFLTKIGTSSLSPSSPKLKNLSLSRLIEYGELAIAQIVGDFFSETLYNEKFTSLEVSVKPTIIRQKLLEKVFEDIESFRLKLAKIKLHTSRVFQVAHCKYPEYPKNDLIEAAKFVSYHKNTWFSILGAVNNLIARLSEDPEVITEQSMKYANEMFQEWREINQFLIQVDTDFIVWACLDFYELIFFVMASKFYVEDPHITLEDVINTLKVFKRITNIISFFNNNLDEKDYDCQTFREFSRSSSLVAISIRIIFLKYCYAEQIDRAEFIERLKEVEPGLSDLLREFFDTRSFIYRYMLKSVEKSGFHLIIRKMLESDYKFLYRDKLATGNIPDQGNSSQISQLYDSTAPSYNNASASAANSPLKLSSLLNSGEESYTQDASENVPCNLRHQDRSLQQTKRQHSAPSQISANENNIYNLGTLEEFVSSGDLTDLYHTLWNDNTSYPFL
Experiment: PBM E-score (8-mer binding enrichment) (E-score (-0.5 to 0.5)); higher = stronger / more preferred TF binding
Conditions: protein concentration: 200 nM; construct: GST-full length
Method: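 Universal 'all 10-mer' protein binding microarrays (Agilent AMADID 015681) probed with GST-tagged S. cerevisiae TFs (full-length or DBD) made by in vitro transcription/translation (PURExpress), about 100-200 nM. Bound TF was detected with fluorescent anti-GST. Each ungapped 8-mer (which stands for itself and its reverse complement) is scored by the PBM enrichment score (E-score), a modified Wilcoxon-Mann-Whitney statistic from -0.5 to +0.5, computed with the Universal PBM Analysis Suite. Scale: above 0.35 generally sequence-specific binding.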

Sequence	PBM E-score
CCTCCCGA	0.103
CGGGCGTA	0.0837
AAAGGGAT	-0.154
CAGTTGGA	-0.0903
TACCTAGA	-0.195
CAGACGAA	0.199
GGACAATA	0.28
CGCAAATA	0.125
CCCTGCTA	-0.0619
CGGCGAAG	0.154
AGCCGCGA	0.187
ATGTCCGG	0.375
GGGCCCAA	0.0863
CCCGCCGA	0.305
CGTGTTCC	0.383
ATCCCGGC	0.419
CAGTTCCG	0.473
CGCGGCTC	0.344
AGCCGGTC	-0.0317
ACCGGATA	0.151
TCCCGGAA	0.463
GGGATCCC	0.374
AAATTCCC	0.144
CATGGGAG	-0.124
CGGAATTA	0.43

Sequence	PBM E-score
GACACGGA	0.393
CCGAAGCC	0.245
GCAGACAA	0.0426
ACTCCCGA	0.0347
ACCGCGGA	0.488
ACCCGTAT	0.0405
CCGGGTAC	0.303
CCGGACAC	0.366
CCGGATCG	0.391
CAGAACAA	0.0215
AAGGAAAC	0.0238
CGAGGTAA	0.0804
GTGGCGAA	0.106
AAATCCGT	0.246
ATAGTTAA	-0.038
CGACGGAG	0.331
CGCGGTAG	0.282
AGGGATCC	0.196
GAACGGAA	0.469
CCGCACTA	0.241
GAACCGGA	0.416
ATATAAGG	0.167
AATAGGCG	0.313
AATCCGGA	0.455
GCCTTCCC	-0.1

Sequence	PBM E-score
AAGCCGGC	0.366
CTTCAACC	0.00827
GGGAAAAA	0.176
ATCCGCAT	0.267
GGAACCGA	0.406
GAGCGAAA	0.146
ACATGCTG	-0.158
CCTGTAGC	-0.282
GTCGGAAC	0.458
CGGCGCCA	0.171
CTGGAAGA	-0.108
GGGCGGTA	0.195
CGCTGGAC	-0.075
CCAGGTTA	-0.0429
GCCGACGC	0.178
CGGAATAA	0.422
CCGGAGTA	0.367
ATATCCCA	0.229
CGGCGGAA	0.456
ATTAGGGG	-0.0731
ACGGATAT	0.305
AGGGTGTG	-0.0975
CGGCTAAA	0.183
GGGATCAC	-0.0461
CCACGGGA	0.325

Sequence	PBM E-score
AGTCCGGG	0.301
CCGGGGAC	0.234
ACCGGAAG	0.42
ACTCCGGA	0.456
CCACCACC	-0.0836
CTCGCCCA	-0.0292
AGGATGCA	-0.117
AAGCCGGG	0.262
AGGAAATC	0.0849
ATACGAAA	0.182
ATCCCGCC	0.322
GGGCATTA	-0.0343
AGAGCGAC	-0.135
GACTAGAA	-0.203
ATCTCGGG	0.278
CCGTGGAG	0.382
ACCCGCCA	0.0368
TAGCATGA	-0.224
AATCCAGA	0.127
GCGGACCA	0.366
AGAAGGGA	-0.323
CCCGGGAG	0.397
AATTCCGA	0.423
ACCTGGCC	0.162
ACCCGTGA	0.0325

Sequence	PBM E-score
CGCACGGC	0.142
CACCGGAA	0.46
CTGCGTGC	-0.0812
AGCGGGTA	0.0103
TCGCCACA	-0.00326
TGGCGAAA	-0.0244
AGAAGCCG	0.213
ACACGGCC	0.14
CAAACGGA	0.37
ATCTCCGA	0.324
TATCGGGA	0.228
ATAACTGA	0.00191
AAGGATCA	-0.14
GCCCGGCA	0.225
TAGGAACA	-0.0452
TCCACGCA	-0.174
TTACGAAA	-0.0461
AGGCAGCA	-0.0599
CCCGGAAG	0.419
AAAACGGA	0.314
GACCCCGA	0.109
ACGGGACG	0.295
AGCGACGG	0.258
CCCACCGG	0.248
CAATCCCC	0.0676

Sequence	PBM E-score
CTTCCGGC	0.398
TATGGCGA	-0.0751
CGGGAACC	0.312
GCATCCTA	0.00911
AACCCGCC	0.165
AAAAATGG	0.0817
AAGGAACC	0.217
CCTACTCG	0.101
AGGGATTA	-0.132
CGGGCGGC	0.291
AATTCGGC	0.173
GCGGAAAC	0.415
ATTGTTCG	0.194
CTTCCGGA	0.451
ATTATCCC	0.185
ACCCGGGG	0.357
ACGGAACG	0.48
CCTCCGTC	0.15
ATCCCGAG	0.395
AGCCGCGC	0.236
CCGGGAGG	0.334
ATCTCCGG	0.4
AGATGCGC	0.0125
GTCCGCAC	0.215
GATCCCGA	0.317

Sequence	PBM E-score
AAAAGTTG	0.00957
ATCGGGAA	0.279
CGGGAAAG	0.281
GGGCCCCA	0.092
AGCCGTTG	0.00388
CTTCCGAC	0.267
ACCAGCAA	0.0732
AGGAATGA	-0.0139
ACTTTCCT	-0.151
TGCGGGAA	0.313
CACGGGAA	0.223
GTCCGTTA	0.321
ACGGCACA	-0.0224
ATCCGGCC	0.403
AAGCCGGT	0.199
TAATCGGA	0.324
CCGAACAG	0.0662
CAGCCGAA	0.0741
CCGGGAGA	0.369
TCCGGCGA	0.356
CTAGGGAG	-0.205
AATCCCGC	0.333
ACCGTTGG	0.0171
